Results on 8 compounds are retold here after PubChem BioAssay (Tox21).

Assay [1] is described as follows: Nuclear factor erythroid 2-related factor 2/antioxidant responsive element (Nrf2/ARE) small molecule agonists: qHTS cell viability counter screen in human keratinocytes (AID 1919968; active means well fitted curve in the direction sought with a large enough effect in the repeat runs; an effect the other way counts as inactive or inconclusive; further: nearly all actives have a fitted effect of over 55% in size). In a few lines: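 Cells of the KeratinoSens line were plated at 1,500 per well and left for 5 h before compound transfer from DMSO stocks. After a 23 h incubation (37 C, 5% CO2), CellTiter-Fluor was added. Signal was taken as fluorescence intensity 1 h later.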
(In general: In qHTS, concentration-response curves come from the screen itself.)

The target in assay [2] is Gonadotropin-releasing hormone receptor (Homo sapiens) (UniProt P30968). Description: Human gonadotropin-releasing hormone receptor (GnRHR) small molecule agonists, calcium flux assay in GnRHR-HEK293 cells (AID 1920063). Further: nearly all actives have a fitted effect of over 35% in size. In a few lines:
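Compounds dissolved in DMSO are pin-transferred onto dye-loaded GnRHR-HEK293 cells, which were seeded 18 h before at 37 C/5% CO2. Calcium signal is read as fluorescence intensity at 1 s intervals for 3 min.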

The target of assay [3] is KiSS-1 receptor (Homo sapiens) (UniProt Q969F8). The experiment in a line: Human kisspeptin (KISS1R) small molecule agonists, calcium flux assay in KISS1R-HEK293 cells (AID 1920064; active means well fitted curve in the direction sought with a large enough effect in the repeat runs; an effect the other way counts as inactive or inconclusive). In a few lines: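 Cell line: HEK293, stable human KISS1R. Dye loading 1 h at 37 C after 18 h culture. Read: kinetic fluorescence, 480/540 nm, 3 min at 1 s intervals.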
Assay [4] can be described thus: G protein-coupled receptor (GPCR) small molecule agonists, calcium flux assay: HEK293 wild type cell line counter screen (AID 1920065). In a few lines: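 Tox21 10K compounds, 15 concentrations each in triplicate, pin-transferred in DMSO onto dye-loaded cells; kinetic read at 480/540 nm for 3 min, 1 s intervals.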
Assay [5] is described as follows: p53 small molecule agonists, cell-based qHTS assay with human liver microsomes (AID 1963577).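 Further: p53 response element beta-lactamase reporter cells with liver microsomes plus NADPH.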 In a few lines: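 Metabolically competent format: test substances, human liver microsomes and NADPH (both 0.5 mg/mL final) incubated with p53RE-bla cells 16 h at 37 C. Beta-lactamase reporter signal then quantified by fluorescence.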
The nature of assay [6]: p53 small molecule agonists, cell-based qHTS assay with rat liver microsomes (AID 1963578). In a few lines: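 Each plate received p53RE-bla cells, then compound, then rat liver microsomes and NADPH (both 0.5 mg/mL final). Plates were held 16 h at 37 C, and beta-lactamase activity was detected with LiveBLAzer over 2 h.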
Assay [7] in a line: p53 small molecule agonists, cell-based qHTS assay with human liver microsomes: qHTS cell viability counter screen (AID 1963579). Further: nearly all actives have a fitted effect of over 45% in size. In a few lines:
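Tox21 library compounds, delivered from DMSO stocks, were tested on p53RE-bla cells together with 0.5 mg/mL human liver microsomes and 0.5 mg/mL NADPH (final) over 16 h at 37 C; CellTiter-Glo luminescence served as the cytotoxicity measure.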

Assay [8] is described as follows: p53 small molecule agonists, cell-based qHTS assay with rat liver microsomes: qHTS cell viability counter screen (AID 1963580). Further: nearly all actives have a fitted effect of over 45% in size. In a few lines:
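Cytotoxicity counter screen: intracellular ATP measured by CellTiter-Glo luminescence in the same wells as the beta-lactamase reporter read, on HCT-116 p53RE-bla cells exposed 16 h at 37 C to compounds with rat liver microsomes and NADPH, each 0.5 mg/mL final.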

Assay [9] in a line: p53 small molecule agonists, cell-based qHTS assay: qHTS cell viability counter screen (AID 1963581). Further: nearly all actives have a fitted effect of over 45% in size. The method in brief: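 ATP content measured by luminescence in HCT-116 p53RE-bla cells treated 16 h at 37 C, same wells as the reporter screen.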
Assay [10] in a line: p53 small molecule agonists, cell-based qHTS assay (AID 1963582; active means well fitted activation curve with a large enough effect in the signal ratio in the repeat runs, not every such curve was filed as active; the % refers to the signal ratio). The method in brief: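 16 h compound exposure (37 C) of p53 response element–bla cells, preceded by 5 h recovery at 37 C/5% CO2; read-out via LiveBLAzer B/G FRET substrate, 2 h RT, fluorescence intensity.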
In assay [11] the target is 5-hydroxytryptamine receptor 2A (Homo sapiens) (UniProt P28223). The experiment in a line: 5-hydroxytryptamine receptor 2A (HTR2A) small molecule antagonists, cell-based qHTS assay (AID 1963586). Further: nearly all actives have a fitted effect of over 45% in size. Further: potency means the concentration at half of the fitted maximal effect. The method in brief: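 CHO cells stably expressing human HTR2A were plated for 18 h at 37 C, then loaded with calcium dye for 1 h. Compounds were preincubated 5 min at room temperature before DOI (4 nM solution) was added. Kinetic fluorescence was read for 3 min.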

Assay [12] shares this target. Description: 5-hydroxytryptamine receptor 2A (HTR2A) small molecule agonists, cell-based qHTS assay (AID 1963587). Further: nearly all actives have a fitted effect of over 30% in size. The method in brief:
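CHO cells stably expressing human HTR2A, plated 18 h, loaded with calcium dye 1 h at 37 C. Agonist mode: compounds added and intracellular calcium fluorescence recorded kinetically for 2 min at 1 sec intervals.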

The target in assay [13] is Muscarinic acetylcholine receptor M1 (Homo sapiens) (UniProt P11229). The experiment in a line: Cholinergic receptor muscarinic 1 (CHRM1) small molecule antagonists, cell-based qHTS assay (AID 1963588). Further: nearly all actives have a fitted effect of over 40% in size. In a few lines:
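Compounds were tested at 15 concentrations in three independent runs. Dye-loaded CHRM1-CHO cells were exposed 5 min at room temperature before stimulation by acetylcholine added at 50nM. Intracellular calcium was read kinetically on FDSS for 3 min.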

For assay [14] the target is unchanged. The experiment in a line: Cholinergic receptor muscarinic 1 (CHRM1) small molecule agonists, cell-based qHTS assay (AID 1963589). Further: nearly all actives have a fitted effect of over 35% in size. The method in brief: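 Homogeneous fluorescence calcium flux, agonist mode. Human M1-expressing CHO cells; compound dosed at 15 concentrations, three independent runs; signal sampled every 1 sec.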
The nature of assay [15]: cAMP Responsive Elements (CRE) small molecule agonists, cell-based qHTS assay (AID 1963590). In a few lines: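 HEK 293T cells stably bearing CRE-bla were plated at 2,000 cells per well and rested 18 h. Compounds, positive controls or DMSO were added for 3 h at 37 C. LiveBLAzer B/G substrate was then loaded for 2 h at room temperature.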
In assay [16] the target is D(2) dopamine receptor (Homo sapiens) (UniProt P14416). Description: Dopamine D2 receptor (DRD2) small molecule agonists, cell-based qHTS assay (AID 1963594). Further: nearly all actives have a fitted effect of over 35% in size. In a few lines: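 HEK293 cells stably expressing human DRD2, pre-treated with PDE inhibitor Ro20-1724 (0.1 mM final) and compound 10 min at room temperature, then stimulated with NKH477 (200nM […]) for 30 min. cAMP read by HTRF (665/620 nm).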

Assay [17] shares this target. Description: Dopamine D2 receptor (DRD2) small molecule antagonists, cell-based qHTS assay (AID 1963595; active means well fitted inhibition curve with a large enough effect in the signal ratio in the repeat runs, with a control signal flat; the % refers to the signal ratio). The method in brief: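 Antagonism was scored as restored cAMP in HEK293-DRD2 cells. These cells were stimulated with 200 nM NKH477 and 12 nM quinpirole for 30 min at room temperature, in the presence of 0.1 mM Ro20-1724.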
Assay [18] addresses Beta-2 adrenergic receptor (Homo sapiens) (UniProt P07550). Description: Adrenergic beta2 receptor (ADRB2) small molecule agonists, cell-based qHTS assay (AID 1963593).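 Further: CHO cells stably overexpressing human ADRB2.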 In a few lines:
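CHO cells stably over-expressing ADRB2 were plated overnight at 37C, then dosed with compounds plus a stimulation mix containing 100uM IBMX and 25uM Ro-20-1724 for 0.5hr at room temperature. cAMP was measured by HTRF competition, 1hr.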

Assay [19] in a line: cAMP Responsive Elements (CRE) small molecule antagonists, cell-based qHTS assay (AID 1963591; active means well fitted inhibition curve with a large enough effect in the signal ratio in the repeat runs, not every such curve was filed as active; the % refers to the signal ratio). In a few lines:
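First, CRE-bla HEK293T cells settled 18 h at 37 C. Next, compound and 0.25 uM final NKH477 were applied for 3 h. Last, LiveBLAzer B/G substrate was loaded for 2 h at room temperature.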

The target in assay [20] is Beta-2 adrenergic receptor (Homo sapiens) (UniProt P07550). The experiment in a line: Adrenergic beta2 receptor (ADRB2) small molecule antagonists, cell-based qHTS assay (AID 1963592). Further: series mostly up to about 92 µM; nearly all actives have a fitted effect of over 50% in size. The method in brief:
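Assay format: CHO-ADRB2 cells, 18-20hr seeding at 37C/5% CO2, then compound plus 1nM isoproterenol agonist mix for 0.5hr RT. Homogeneous time-resolved fluorescence cAMP detection after 1hr, expressed as 665/615 nm ratio.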

Unmarked numbers belong to inactive results. Results filed as inconclusive are left out. Active and inactive are the calls of the source. Unless noted, the call rests on the fitted dose curve.
On the % scale 0 is the no-effect control and ±100 the full control effect.

Muscarinic acetylcholine receptor M1 (Homo sapiens), sequence (P11229 whole entry, looked up): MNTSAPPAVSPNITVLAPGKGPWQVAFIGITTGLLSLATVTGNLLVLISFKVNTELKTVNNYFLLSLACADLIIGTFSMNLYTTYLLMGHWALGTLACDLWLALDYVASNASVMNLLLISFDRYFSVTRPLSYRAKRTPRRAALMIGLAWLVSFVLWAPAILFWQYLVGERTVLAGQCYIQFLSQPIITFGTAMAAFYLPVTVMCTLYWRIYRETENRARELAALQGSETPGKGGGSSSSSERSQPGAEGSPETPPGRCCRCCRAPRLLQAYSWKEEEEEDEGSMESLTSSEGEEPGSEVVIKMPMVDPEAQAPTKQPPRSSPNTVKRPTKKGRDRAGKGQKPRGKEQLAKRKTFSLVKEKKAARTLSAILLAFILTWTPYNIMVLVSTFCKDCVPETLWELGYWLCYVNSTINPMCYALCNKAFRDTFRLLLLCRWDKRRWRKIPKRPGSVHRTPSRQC
Beta-2 adrenergic receptor (Homo sapiens), sequence (P07550 whole entry, looked up): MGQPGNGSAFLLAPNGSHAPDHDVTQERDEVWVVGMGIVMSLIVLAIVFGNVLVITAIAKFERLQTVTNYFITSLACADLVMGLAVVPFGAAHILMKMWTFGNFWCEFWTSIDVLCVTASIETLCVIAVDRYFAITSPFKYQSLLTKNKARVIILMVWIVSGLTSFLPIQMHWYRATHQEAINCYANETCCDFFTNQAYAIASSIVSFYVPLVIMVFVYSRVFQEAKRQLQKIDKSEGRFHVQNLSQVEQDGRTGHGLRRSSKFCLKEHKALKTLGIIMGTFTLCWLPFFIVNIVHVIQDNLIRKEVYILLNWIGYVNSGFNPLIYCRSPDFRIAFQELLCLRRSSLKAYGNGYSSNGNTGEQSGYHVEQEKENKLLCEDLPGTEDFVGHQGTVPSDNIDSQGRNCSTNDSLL
KiSS-1 receptor (Homo sapiens), sequence (Q969F8 whole entry, looked up): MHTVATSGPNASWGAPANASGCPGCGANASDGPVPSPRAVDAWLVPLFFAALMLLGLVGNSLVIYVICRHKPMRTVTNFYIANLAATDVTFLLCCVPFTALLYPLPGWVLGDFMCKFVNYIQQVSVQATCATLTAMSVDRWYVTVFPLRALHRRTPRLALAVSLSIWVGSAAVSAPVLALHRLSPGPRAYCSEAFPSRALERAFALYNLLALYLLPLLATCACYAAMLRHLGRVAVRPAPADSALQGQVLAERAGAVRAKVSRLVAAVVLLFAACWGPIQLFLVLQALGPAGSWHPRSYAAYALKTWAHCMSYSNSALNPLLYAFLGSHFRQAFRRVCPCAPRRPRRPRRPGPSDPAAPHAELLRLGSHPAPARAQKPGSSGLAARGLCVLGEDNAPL
Gonadotropin-releasing hormone receptor (Homo sapiens), sequence (P30968 whole entry, looked up): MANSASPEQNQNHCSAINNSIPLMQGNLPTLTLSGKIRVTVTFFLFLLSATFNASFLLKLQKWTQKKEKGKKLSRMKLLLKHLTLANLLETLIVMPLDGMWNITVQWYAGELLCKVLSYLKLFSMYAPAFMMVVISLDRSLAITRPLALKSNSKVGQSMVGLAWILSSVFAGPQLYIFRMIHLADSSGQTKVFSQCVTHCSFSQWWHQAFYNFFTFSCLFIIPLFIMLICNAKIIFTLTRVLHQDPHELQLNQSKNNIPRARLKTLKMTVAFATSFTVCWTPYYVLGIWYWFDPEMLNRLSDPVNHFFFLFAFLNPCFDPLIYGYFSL
5-hydroxytryptamine receptor 2A (Homo sapiens), sequence (P28223 whole entry, looked up): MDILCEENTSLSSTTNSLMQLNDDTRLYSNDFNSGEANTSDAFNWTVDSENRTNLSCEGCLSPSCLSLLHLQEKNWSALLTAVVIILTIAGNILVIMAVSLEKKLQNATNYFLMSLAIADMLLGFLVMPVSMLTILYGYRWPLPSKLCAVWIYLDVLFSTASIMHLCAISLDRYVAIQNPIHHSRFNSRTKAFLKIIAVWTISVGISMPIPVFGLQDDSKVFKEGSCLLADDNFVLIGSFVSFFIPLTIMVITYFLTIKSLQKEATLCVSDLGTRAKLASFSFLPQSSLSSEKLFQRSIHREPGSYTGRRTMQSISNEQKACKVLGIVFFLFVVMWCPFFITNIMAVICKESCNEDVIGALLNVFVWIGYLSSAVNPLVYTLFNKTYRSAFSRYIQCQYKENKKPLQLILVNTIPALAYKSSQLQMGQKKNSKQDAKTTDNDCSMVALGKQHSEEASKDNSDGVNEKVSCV
D(2) dopamine receptor (Homo sapiens), sequence (P14416 whole entry, looked up): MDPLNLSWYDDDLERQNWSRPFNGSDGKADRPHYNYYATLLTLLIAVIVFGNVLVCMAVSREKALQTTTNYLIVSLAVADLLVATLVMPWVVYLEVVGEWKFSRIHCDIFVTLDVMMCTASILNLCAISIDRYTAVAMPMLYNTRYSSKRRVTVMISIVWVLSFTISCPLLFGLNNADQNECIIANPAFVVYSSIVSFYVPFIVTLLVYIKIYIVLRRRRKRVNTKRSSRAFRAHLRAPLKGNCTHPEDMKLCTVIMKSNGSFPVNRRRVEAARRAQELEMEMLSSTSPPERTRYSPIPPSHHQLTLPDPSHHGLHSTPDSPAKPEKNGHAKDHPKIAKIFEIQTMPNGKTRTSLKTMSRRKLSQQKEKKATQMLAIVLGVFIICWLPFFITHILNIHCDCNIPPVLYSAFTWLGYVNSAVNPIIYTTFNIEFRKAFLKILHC

For the compound `CC1(C)S[C@@H]2[C@H](NC(=O)C(c3ccccc3)S(=O)(=O)O)C(=O)N2[C@H]1C(=O)O` (stereo not given in full), the Potency entry in assay [1], in assay [2], in [5], in assay [6], in [7] and in assay [8] was “inactive” in each case. The Potency result in [9], in [10], in [11], in assay [12], in [13] and in assay [14] was “inactive” each time. Besides, the Potency entry in [15], in [16] and in [17] was “inactive” each time. Further, the result in assay [3] and in assay [4] was inactive.
Take `O=C(Nc1cccc(C2=NCCN2)c1)Nc1cccc(C2=NCCN2)c1`: the activity change, negative = cytotoxicity in [1] is 19.9% [at 19 µM]; in assay [7] it was 1.91% [at 13.5 µM]; in assay [8] it was 0.748% [at 13.5 µM]; in [9], -8.13% [at 13.5 µM]. In addition, in assay [2], the activity change is -0.181% [at 11.8 µM, active compounds read high]. Moreover, the activation in assay [3] was -0.538% [at 15.8 µM]; in assay [4], 2.04% [at 11.8 µM]; in assay [5], -0.295% [at 13.5 µM]; in [6], -1.12% [at 13.6 µM]; in assay [10], 1.58% [at 13.5 µM]; in assay [12], 1.02% [at 15.9 µM]. The activation in assay [14] was -0.0869% [at 15.8 µM]; in assay [15], -0.37% [at 19 µM]; in assay [16], -15.4% [at 19 µM]. Besides, the values for the activity, negative = inhibition in [11] and in [13] were -37.2% [at 12.7 µM] and -4.67% [at 12.6 µM], respectively. The Potency entry in assay [18] is “inactive”. The activity change, negative = inhibition in assay [17] was -4.58% [at 18.9 µM].
For the compound `CCC=O`, the Potency entry in [1], in assay [6], in [7], in [8], in assay [9] and in [12] was “inactive” each time. Besides, the Potency result in assay [13], in [15], in assay [19], in [20], in assay [16] and in [17] was “inactive” throughout. The result in [3] and in assay [4] was inactive.
`CCCCCCCC(C)=O`: the Potency entry in assay [1], in assay [2], in assay [5], in [6], in assay [7] and in [8] was “inactive” each time. For the same compound, the Potency result in assay [9], in assay [10], in assay [11], in [12], in assay [13] and in assay [14] was “inactive” in each case. The Potency entry in [15], in [19], in [16] and in assay [17] was “inactive” throughout. For the same compound, the outcome in [3] and in [4] was inactive.
Turning to `CC(C)Cc1nccs1`, the Potency result in assay [1], in assay [5], in assay [6], in assay [7], in assay [8] and in assay [12] was “inactive” each time. For the same compound, the Potency result in assay [13], in [14], in assay [19] and in assay [16] was “inactive” each time. The result in assay [4] was inactive.
Take `Cc1c(Cl)cccc1[N+](=O)[O-]`: the Potency entry in assay [1], in assay [2], in [5], in assay [6], in assay [7] and in assay [8] was “inactive” throughout. Further, the Potency entry in [9], in [10], in assay [11], in assay [12], in assay [13] and in assay [14] was “inactive” throughout. Also, the Potency entry in assay [15], in assay [18], in [16] and in assay [17] was “inactive” throughout. Moreover, the result in assay [3] and in [4] was inactive.
Turning to `CN(C)CCCOC1(Cc2ccccc2)CCCCCC1`, the Potency result in assay [1], in [5], in assay [6], in assay [8], in assay [12] and in [13] was “inactive” in each case. For the same compound, the Potency result in [14], in assay [19], in [20], in [18] and in assay [17] was “inactive” each time. In addition, in assay [3], the outcome was inactive. Moreover, the Potency in [11] is 10.3 µM (active).
For `CCOC(C)=O`, the Potency result in assay [1], in [5], in assay [6], in [7], in assay [9] and in assay [10] was “inactive” throughout. Further, the Potency result in assay [11], in assay [12], in assay [13], in assay [14], in [15] and in [19] was “inactive” each time. The Potency entry in assay [20], in assay [16] and in [17] was “inactive” throughout. The result in assay [3] was inactive.
